Screening data deposited in PubChem BioAssay by several laboratories.
HIF-2a inh = HIF-2a inhibition | 786-0 RCC cells HIF-2a reporter, luciferase luminescence, overnight | inhibition, % at 18.8 µM | hit rate 0.72% among 360,000;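 active = inhibition of the luminescence signal of 40% or more relative to plate controls, in a single-dose primary screen at 18.75 µM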
MITF TRPM1 inh = MITF TRPM1 promoter inhibition in SK-MEL-5 cells; SK-MEL-5 TRPM1 promoter luciferase, 24 h; inhibition, % at 12.5 µM; hit rate 0.83% among 330,000; AID 488899;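 active = mean inhibition across replicates of 60% or more, whatever share of single replicates reaches that level; inconclusive = some that reach 60%, reason not given; inactive = mean inhibition across replicates below 60%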
CF NFkB block = inhibitors of cystic fibrosis induced NF-kB. KKLEB NF-kB-GFP reporter, PAF-induced, GFP fluorescence overnight. inhibition, % at 5 µM. hit rate 0.86% among 360,000. AID 588850;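 active = at least 50% inhibition at 5 µM, scaled per plate between neutral and stimulator controls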;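 also: PAF is a Pseudomonas aeruginosa culture filtrate used as stimulus; plate controls were PAF-stimulated DMSO wells for no effect and unstimulated DMSO wells for full effect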
KKLEB tox = reduces viability of KKLEB cystic fibrosis airway cells; KKLEB CF airway cells viability, ATPlite luminescence, overnight; stronger effect = lower value; cells stimulated with P. aeruginosa culture filtrate; activity change (cytotoxicity), % at 5 µM; hit rate 0.36% among 360,000; AID 602141;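 active = corrected activity change at or below -50% at 5 µM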
Peg3 prom inh = inhibitors of Peg3 promoter; AID 588405; inhibition, % at 20 µM; hit rate 1.7% among 360,000; HeLa PEG-Prom luciferase reporter, luminescence, overnight;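 active = inhibition of at least 50% at 20 µM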
CHOP inhibitor = inhibitors of CHOP induction in ER stress response. hit rate 3.8% among 220,000. inhibition, % at 10 µM. CHO-K1 CHOP-promoter luciferase, tunicamycin-induced, 15-18 h;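 active = compounds that reduced the stress-induced luciferase reporter signal by more than about 70% of percent inhibition, limit read from the data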;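 also: 0% = tunicamycin plus vehicle and 100% = wells without tunicamycin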
Mdm2-MdmX confirm = confirmation of inhibitors of human Mdm2/MdmX interaction, set 2; shares compounds with HIF-2a inh; SaOS-2 split-luciferase Mdm2/MdmX complementation, luminescence; inhibition, % at 8 µM; hit rate 99% among 740; AID 504601;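 active = mean inhibition of the luminescence signal across two replicates at or above 26 percent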
Target sequence (O15151 whole entry, looked up): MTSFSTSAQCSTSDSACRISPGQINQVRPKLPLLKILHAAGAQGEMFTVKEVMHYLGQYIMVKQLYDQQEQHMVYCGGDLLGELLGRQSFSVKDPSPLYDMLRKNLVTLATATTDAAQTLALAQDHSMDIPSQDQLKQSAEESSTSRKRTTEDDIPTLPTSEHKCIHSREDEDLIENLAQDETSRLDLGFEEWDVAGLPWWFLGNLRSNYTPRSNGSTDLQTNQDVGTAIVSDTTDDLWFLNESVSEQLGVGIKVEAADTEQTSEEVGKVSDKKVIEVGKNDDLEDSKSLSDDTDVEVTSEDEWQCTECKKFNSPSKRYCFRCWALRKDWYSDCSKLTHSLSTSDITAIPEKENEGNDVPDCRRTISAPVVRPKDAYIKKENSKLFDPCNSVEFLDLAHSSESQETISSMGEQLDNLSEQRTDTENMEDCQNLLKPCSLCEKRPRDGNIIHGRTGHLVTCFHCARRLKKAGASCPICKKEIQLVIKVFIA
Target sequence (Q00987 whole entry, looked up): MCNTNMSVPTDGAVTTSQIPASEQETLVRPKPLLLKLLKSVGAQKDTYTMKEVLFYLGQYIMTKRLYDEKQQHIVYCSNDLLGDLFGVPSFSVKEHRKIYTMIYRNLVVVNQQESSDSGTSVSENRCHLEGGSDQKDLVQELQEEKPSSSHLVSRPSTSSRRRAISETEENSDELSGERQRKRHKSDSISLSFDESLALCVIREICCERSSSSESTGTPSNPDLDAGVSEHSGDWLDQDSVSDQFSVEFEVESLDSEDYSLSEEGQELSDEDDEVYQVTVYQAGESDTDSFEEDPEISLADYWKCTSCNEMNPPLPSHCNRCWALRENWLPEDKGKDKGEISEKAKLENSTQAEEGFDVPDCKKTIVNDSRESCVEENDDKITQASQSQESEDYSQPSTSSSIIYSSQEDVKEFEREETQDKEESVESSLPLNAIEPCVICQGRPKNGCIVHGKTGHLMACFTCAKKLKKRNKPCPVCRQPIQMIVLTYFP
HIF-2a conf = HIF-2a inhibition, single concentration confirmation; shares compounds with HIF-2a inh; 786-0 RCC cells, HIF-2a luciferase reporter luminescence, overnight; inhibition, % at 18.8 µM; hit rate 56% among 1,800; AID 651580;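 active = mean inhibition across four replicates of at least 40 percent at the single tested concentration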
HIF-1a counter = counter-screen for HIF-2a inhibitors: HIF-1a inhibition in MiaPaCa-2 cells | shares compounds with HIF-2a inh | MiaPaCa-2 HIF-1a luciferase reporter, desferoxamine, overnight | inhibition, % at 18.8 µM | hit rate 72% among 1,800 | AID 651589;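 active = mean inhibition of the reporter signal across four replicates at the single tested dose of 50% or more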
An asterisk follows results filed as active; ? = inconclusive; · = no result shown. Hits are enriched below; roughly 4.3% of the tested compounds scored in any of these assays.

SMILES | HIF-2a inh | MITF TRPM1 inh | CF NFkB block | KKLEB tox | Peg3 prom inh | CHOP inhibitor | HIF-2a conf | HIF-1a counter | others
Cc1cc(C(=O)CCl)c(C)n1CCc1ccc(Cl)cc1 | 48* | 78* | 30 | -30 | 98* | -4 | 49* | 105*
CC(=O)OCCCNc1cc(SCc2ccco2)c2nonc2c1[N+](=O)[O-] | -1 | 6 | 1 | 2 | 46 | 22 | · | ·
CCS(=O)(=O)c1ncc(Cl)c(C(=O)Nc2ccc(S(=O)(=O)N(C)c3ccccc3)cc2)n1 | 95* | 98* | 82* | -97* | 102* | · | 99* | 99* | Mdm2-MdmX confirm=103*
FC(F)(F)c1cnc(NNC(=S)Nc2ccc(Cl)cc2)c(Cl)c1 | 48* | 50 | 44 | -23 | 37 | 99* | 52* | 38
CCn1c(/C=C/Nc2ccccc2)[n+](CC)c2cc(Cl)c(Cl)cc21 | 68* | ? | 22 | -34 | 104* | 28 | -3 | 88*
C=C1[C@@H](OC(C)=O)C=C[C@@]2(C)C=CC(=O)[C@@](C)(OC(C)=O)[C@@H]2[C@@H](OC(C)=O)[C@]2(O)[C@@H](C)C(=O)O[C@H]2[C@H]1Cl | 12 | · | 4 | 4 | -17 | · | · | ·
N=c1nc(SCCC(=O)O)ss1 | 69* | 17 | -8 | 1 | 6 | 53 | 73* | 46
CCOC(=O)N1CCN(S(=O)(=O)c2ccc(C(=O)Nc3sc4c(c3C(=O)OC)CCN(C)C4)cc2)CC1 | 61* | 37 | -38 | -20 | 110* | · | 26 | 90*
CC(C)(CO)CNC(=O)CCc1nnc(-c2ccc(-c3ccccc3)cc2)o1 | 29 | 4 | -10 | -10 | -96 | · | · | ·
NNC(=O)c1cc2ccccc2cc1O | 69* | 76* | 8 | 7 | 39 | -13 | 81* | 75*
COCCN(CC(=O)NC1CCCCC1)C(=O)/C=C/C(=O)c1ccc(OC)cc1O | 92* | 94* | 26 | 5 | 97* | 108* | 99* | 103*
O=C(N/N=C/c1ccc([N+](=O)[O-])o1)c1ccc2c(c1)OCO2 | 56* | 98* | -5 | -2 | 13 | · | 52* | 59*
C[C@@H]1CN([C@@H](C)CO)C(=O)c2cc(-c3cccnc3)cnc2O[C@H]1CN(C)C(=O)c1cccc(F)c1 | 1 | · | 2 | 14 | 5 | · | · | ·
C/C(CC(C)C)=N/Nc1ccc([N+](=O)[O-])cc1[N+](=O)[O-] | 10 | 12 | -16 | -1 | -2 | 56 | · | ·
Cc1nn(-c2ccccc2)c(Cl)c1CN(C(=O)CCl)c1cccc2ccccc12 | 62* | 25 | 32 | 1 | 95* | -70 | 73* | 106* | Mdm2-MdmX confirm=103*
O=C(O)c1cccc(C(=O)Nc2cccc(NC(=O)C3CCCO3)c2)c1 (stereo not given) | 49* | 50 | -5 | 1 | 38 | -2 | 48* | -32
CC1CCCCN1C(=O)CN1C(=O)NC2(CCCCC2C)C1=O (stereo not given) | 2 | 1 | 16 | -3 | 33 | · | · | ·
Nc1cc(OC(=O)c2ccc(F)cc2)nn1S(=O)(=O)c1ccccc1 | 53* | 0 | 5 | 0 | 16 | · | -8 | 5
CC(=O)c1ccc(NC(=O)COC(=O)C2CC3C=CC2C3)cc1 (stereo not given) | -156 | -54 | 5 | 12 | -178 | · | · | ·
Fc1ccc(NC(=S)Nc2ccccc2OC(F)F)cc1Cl | -9 | -1 | 16 | -4 | 19 | 8 | · | ·
O=C(O)[C@H](O)[C@@H](O)C(=O)O | 8 | -8 | 22 | 1 | -4 | · | · | ·
COCCNC(=O)c1ccc(-c2cn[nH]c2)c2ccoc12 | -27 | · | 21 | -20 | -18 | · | · | ·
Cc1nnc(NC(=O)CC23CC4CC(CC(C4)C2)C3)s1 | -2 | · | 13 | -4 | -5 | · | · | ·
CCC(=O)Nc1nc(NCc2ccccc2OC)n(-c2ccccc2)n1 | -4 | 8 | -6 | -8 | 4 | · | · | ·
N#Cc1c(N)nc(Sc2ccc(Cl)cc2)c(C#N)c1-c1ccccc1Cl | 47* | 37 | 46 | -16 | 52* | 28 | 16 | 45
SMILES | HIF-2a inh | MITF TRPM1 inh | CF NFkB block | KKLEB tox | Peg3 prom inh | CHOP inhibitor | HIF-2a conf | HIF-1a counter | others
Cc1oc(-c2cccc(Cl)c2)nc1CSCC(=O)O | 43* | 27 | -8 | 0 | 16 | 19 | 35 | 32
CCC(Sc1nc2n[nH]c(C)c2c(=N)n1-c1ccc(C)c(Cl)c1)C(=O)N1CCOCC1 (stereo not given) | 41* | -10 | 9 | -16 | 36 | 18 | 10 | 70*
O=[N+]([O-])c1ccccc1/C=C/C=N/Nc1nc(N2CCCCC2)nc(N2CCCCC2)n1 | 1 | 20 | -6 | 9 | 18 | 4 | · | ·
Cc1cc(C)cc(NC(=O)Cn2nnc(C(=O)NCc3cccs3)c2N)c1 | -5 | -11 | 11 | -3 | 23 | · | · | ·
Cc1ccc(-n2nc3ccc(N)cc3n2)c(C)c1 | 56* | 6 | -37 | 5 | -174 | · | 76* | 17
O=C(N/N=C/c1ccc([N+](=O)[O-])s1)c1ccccc1Br | 70* | 90* | -15 | 1 | 28 | 15 | 76* | 91*
Cc1ccc(C(=O)OCC(=O)NCc2cccs2)cc1S(=O)(=O)N1CCOCC1 | -2 | 5 | 5 | -3 | -4 | -2 | · | ·
O=C(NC(=C(Cl)Cl)S(=O)(=O)c1ccc(Cl)cc1)c1ccccc1 | 62* | 38 | 25 | -5 | 61* | 3 | 4 | 103*
CC1CC(C)CN(S(=O)(=O)c2ccc3oc(=O)ccc3c2)C1 (stereo not given) | 9 | 1 | -2 | 4 | -3 | · | · | ·
CCOC(=O)c1ccc(NC(=O)Cn2ncc(Cl)c(Cl)c2=O)cc1 | 89* | 103* | 89* | -95* | 104* | 108* | 98* | 105* | Mdm2-MdmX confirm=103*
Cc1ccc(S(=O)(=O)CCC(=O)OCC(=O)NC(=O)c2ccccc2)cc1 | 4 | -2 | 16 | -4 | -17 | · | · | ·
CN(C(=O)c1ccc(NC(=O)Cc2ccc(NC(=O)C3CCCN(C(=O)CCc4ccccc4)C3)cc2)cc1)C1CC1 (stereo not given) | 3 | 19 | 7 | 5 | -31 | · | · | ·
Cc1sc2nc(C3CC3)nc(SCC(=O)N3c4ccccc4CC3C)c2c1C (stereo not given) | -6 | 9 | 3 | -11 | 16 | 29 | · | · | Mdm2-MdmX confirm=101*
CC(C)c1ccc(NC(=O)Nc2nc(C(N)C3CCCCC3)cs2)cc1 (stereo not given) | 50* | · | 45 | -45 | 95* | · | 11 | 106*
Cc1ccccc1C(=O)N/N=C/c1ccc([N+](=O)[O-])s1 | 76* | 94* | -4 | 1 | 50* | 59 | 90* | 95*
COC(=O)C[C@@H]1C=C[C@H](NC(=O)c2cnccn2)[C@@H](CO)O1 | 3 | · | · | · | · | · | · | ·
CCOC(=O)c1ccc(N=c2sc(C(=O)OC)cc(=O)n2Cc2ccco2)cc1 | 82* | 18 | 23 | -18 | 100* | 12 | 65* | 106*
CCCN(CC(=O)Nc1ccccc1OC)Cc1c(O)ccc2ccccc12 | 4 | 6 | -14 | 10 | 11 | · | · | ·
